Data on nine molecules can be found in PubChem BioAssay (EPA / NIEHS).

Results filed as inconclusive are left out. Active and inactive are the calls of the source. The calls were made as follows, unless noted: active = hit-call score of the fitted dose curve at least 0.9, where 1 is the maximum; inactive = score below 0.9.

A short description of assay [1]: BSK_4H_Eotaxin3: BioMAP Diversity Plus: 4H Assay for Eotaxin 3 Biomarker Activity (AID 2283000).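 As to outcome: CCL26 protein level quantified by ELISA in parallel with SRB cytotoxicity check.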 Particulars: primary human endothelial cells (HUVEC); actives raise or lower the signal. In outline:
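Chemicals were added to human umbilical vein endothelium cultures, and Eotaxin-3 was quantified by ELISA at 24 h. Values were derived by bidirectional fitting with DMSO serving as negative control and activity baseline.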

Assay [2] addresses human Peroxisome Proliferator-activated Receptor alpha (PPARa), PPARA (gene 5465) (UniProt Q07869). The experiment in a line: ATG_PPARa_TRANS: Attagene TRANS-FACTORIAL HepG2 Assay for human Peroxisome Proliferator-activated Receptor alpha (PPARa) (AID 2283001; active = hit-call score of the fitted dose curve at least 0.9, where 1 is the maximum). In outline:
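HepG2 cells transiently transfected with multiplexed GAL4-UAS reporter units and chimeric NR-Gal4 constructs were dosed for 24 h. Reporter mRNA was measured by RT-PCR with fluorescent labelling and capillary electrophoresis; gain of signal fitted against DMSO.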

Read-out in assay [3]: Intercellular Adhesion Molecule 1 (ICAM1), ICAM1 (gene 3383)
The experiment in a line: BSK_3C_ICAM1: BioMAP Diversity Plus: 3C Assay for Intercellular Adhesion Molecule 1 (ICAM1) Biomarker Activity (AID 2283003). Particulars: primary human endothelial cells (HUVEC); actives raise or lower the signal. In outline: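 Human vascular endothelial primary cells, 3C conditions, 24 h treatment. ICAM-1 by ELISA.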

Assay [4] in a line: BSK_3C_Proliferation: Cell Proliferation Assessment in the BioMAP Diversity Plus: 3C Assay (AID 2283006).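 As to AC50: potency may reflect either rise or fall in cell number versus DMSO.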 To be noted: primary human endothelial cells (HUVEC). In outline:
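Proliferation of human vascular endothelial primary cells after 48 h dosing, quantified as SRB-stained protein at 560 nm relative to DMSO.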

The target of assay [5] is Peroxisome proliferator-activated receptor gamma (Homo sapiens) (UniProt P37231). Nature of the assay: ATG_PPARg_TRANS: Attagene TRANS-FACTORIAL HepG2 Assay for human Peroxisome Proliferator-activated Receptor-gamma (PPARg) (AID 2283007; active = hit-call score of the fitted dose curve at least 0.9, where 1 is the maximum). In outline: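 Multiplexed reporter transcription units in HepG2, 24 h dosing, reporter transcripts quantified by fluorescent RT-PCR and capillary electrophoresis. Increase over DMSO scored.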

The target in assay [6] is Nuclear receptor subfamily 1 group I member 2 (Homo sapiens) (UniProt O75469). Nature of the assay: ATG_PXR_TRANS: Attagene TRANS-FACTORIAL HepG2 Assay for human Pregnane X Receptor (PXR) (AID 2283008; active = hit-call score of the fitted dose curve at least 0.9, where 1 is the maximum). In outline:
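Fluorescence intensity of FAM-labelled, HpaI-digested reporter amplicons, separated by capillary electrophoresis, quantifies induction. HepG2 cells with PXR-Gal4 trans-reporter system were exposed 24 h; DMSO defines baseline.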

The target in assay [7] is human RAR-related Orphan Receptor beta (RORb), RORB (gene 6096) (UniProt Q92753). The experiment in a line: ATG_RORb_TRANS: Attagene TRANS-FACTORIAL HepG2 Assay for human RAR-related Orphan Receptor beta (RORb) (AID 2283010; active = hit-call score of the fitted dose curve at least 0.9, where 1 is the maximum). A digest of the protocol: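 In this TRANS-format test, human HepG2 cells express chimeric NR-Gal4 fusion proteins driving GAL4-UAS reporters. After 24 h dosing, reporter transcripts are measured by fluorescent RT-PCR/capillary electrophoresis, with DMSO as negative control.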

Assay [8] concerns the target human RAR-related Orphan Receptor gamma (RORg), RORC (gene 6097) (UniProt P51449). The experiment in a line: ATG_RORg_TRANS: Attagene TRANS-FACTORIAL HepG2 Assay for human RAR-related Orphan Receptor gamma (RORg) (AID 2283011; active = hit-call score of the fitted dose curve at least 0.9, where 1 is the maximum). In outline:
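First, HepG2 liver cells were transfected with GAL4-UAS-driven reporter constructs and the RORg-Gal4 fusion. Next, they were treated with chemical for 24 h. Finally, reporter mRNA was quantified by RT-PCR and capillary electrophoresis, with upward activity fitted against DMSO.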

The target in assay [9] is Retinoic acid receptor RXR-alpha (Homo sapiens) (UniProt P19793). Nature of the assay: ATG_RXRa_TRANS: Attagene TRANS-FACTORIAL HepG2 Assay for human Retinoid X Receptor alpha (RXRa) (AID 2283012; active = hit-call score of the fitted dose curve at least 0.9, where 1 is the maximum). A digest of the protocol: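 Cells (HepG2) carried transiently transfected GAL4-responsive reporter units. Following a 24 h chemical incubation, reporter mRNA induction was read via RT-PCR fragment analysis; DMSO served as negative control and baseline.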

Read-out in assay [10]: E-selectin (Homo sapiens) (UniProt P16581)
Nature of the assay: BSK_3C_Eselectin: BioMAP Diversity Plus: 3C Assay for Eselectin Biomarker Activity (AID 2283015).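 As to outcome: cell surface E-selectin protein quantified by ELISA 24 h after dosing.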 Particulars: primary human endothelial cells (HUVEC); actives raise or lower the signal. A digest of the protocol: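 ELISA read-out of E-selectin on endothelial monolayers after 24 h chemical treatment. Human umbilical vein primary cells served as the system, with DMSO defining baseline activity for bidirectional fitting.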

Read-out in assay [11]: Interleukin-1 alpha (IL1a), IL1A (gene 3552)
The experiment in a line: BSK_BE3C_IL1a: BioMAP Diversity Plus: BE3C Assay for Interleukin-1 alpha (IL1a) Biomarker Activity (AID 2283016). Particulars: primary human bronchial epithelial cells; actives raise or lower the signal. In outline: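 Cultures of primary human bronchial epithelial cells receive test chemical. After 24 h, IL-1a is quantified by ELISA, while parallel wells are fixed in TCA and SRB-stained for total protein. Changes in either direction are fitted relative to DMSO.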

Read-out in assay [12]: Monocyte Chemoattractant Protein-1 (MCP1), CCL2 (gene 6347)
Nature of the assay: BSK_3C_MCP1: BioMAP Diversity Plus: 3C Assay for Monocyte Chemoattractant Protein-1 (MCP1) Biomarker Activity (AID 2283017). To be noted: primary human endothelial cells (HUVEC); actives raise or lower the signal. In outline: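 ELISA read-out of MCP-1 from human umbilical vein endothelial cell cultures harvested 24 h post-dosing. Gain or loss of signal was fitted relative to DMSO.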

Read-out in assay [13]: Monocyte Chemoattractant Protein-1 (MCP1), CCL2 (gene 6347)
Nature of the assay: BSK_4H_MCP1: BioMAP Diversity Plus: 4H Assay for Monocyte Chemoattractant Protein-1 (MCP1) Biomarker Activity (AID 2283018). Particulars: primary human endothelial cells (HUVEC); actives raise or lower the signal. In outline:
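Readout: MCP-1 ELISA on compound-treated HUVEC, sampled 24 h post-dosing. Baseline and negative control DMSO; bidirectional fit. Overt toxicity checked alongside by sulforhodamine B protein staining at time of biomarker measurement.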

Read-out in assay [14]: Human Leukocyte Antigen - DR isotype (HLADR), HLA-DRA (gene 3122)
Nature of the assay: BSK_3C_HLADR: BioMAP Diversity Plus: 3C Assay for Human Leukocyte Antigen - DR isotype (HLADR) Biomarker Activity (AID 2283019).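 As to outcome: ELISA of cell-surface HLA-DR on HUVEC 24 h after dosing.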 Particulars: primary human endothelial cells (HUVEC); actives raise or lower the signal. In outline:
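ELISA readout of surface HLA-DR on human umbilical vein endothelium, taken 24 h after chemical treatment. Gain- and loss-of-signal were both fitted relative to DMSO.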

The target in assay [15] is human Retinoic Acid Receptor beta (RARb), RARB (gene 5915) (UniProt P10826). The experiment in a line: ATG_RARb_TRANS: Attagene TRANS-FACTORIAL HepG2 Assay for human Retinoic Acid Receptor beta (AID 2283004; active = hit-call score of the fitted dose curve at least 0.9, where 1 is the maximum). A digest of the protocol:
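Transient transfection of HepG2 with multiple reporter units → chemical dosing, 24 h → total RNA isolation → RT with oligo(dT) → reporter-specific PCR, 6-FAM primer extension, HpaI digest → capillary electrophoresis. Positive direction vs DMSO control.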

For assay [16], the target named is Retinoic acid receptor alpha (Homo sapiens) (UniProt P10276). The experiment in a line: ATG_RARa_TRANS: Attagene TRANS-FACTORIAL HepG2 Assay for human Retinoic Acid Receptor alpha (RARa) (AID 2283005; active = hit-call score of the fitted dose curve at least 0.9, where 1 is the maximum). A digest of the protocol:
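HepG2 cells transiently transfected with multiple reporter units expressing chimeric RARα-GAL4 fusion, with GAL4-UAS-driven reporters. After 24 h compound exposure, reporter mRNA induction quantified by RT-PCR and capillary electrophoresis with fluorescent labeling; gain-of-signal fitted relative to DMSO control.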

Assay [17] concerns the target human Retinoic Acid Receptor gamma (RARg), RARG (gene 5916) (UniProt P13631). Nature of the assay: ATG_RARg_TRANS: Attagene TRANS-FACTORIAL HepG2 Assay for human Retinoic Acid Receptor gamma (RARg) (AID 2283009; active = hit-call score of the fitted dose curve at least 0.9, where 1 is the maximum;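 as to AC50: AC50 is for reporter induction above DMSO meaning RARg activation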). In outline: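 HepG2, RARg-GAL4 TRANS system, 24 h exposure; reporter mRNA by RT-PCR + CE fluorescence; increase over DMSO.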
In assay [18] the target is human Retinoid X Receptor beta (RXRb), RXRB (gene 6257) (UniProt P28702). Nature of the assay: ATG_RXRb_TRANS: Attagene TRANS-FACTORIAL HepG2 Assay for human Retinoid X Receptor beta (RXRb) (AID 2283013; active = hit-call score of the fitted dose curve at least 0.9, where 1 is the maximum). A digest of the protocol: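 Multiplexed TRANS reporter assay in HepG2; 24 h dosing; reporter mRNA by RT-PCR/CE fluorescence; gain-of-signal relative to DMSO.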
Assay [19] addresses human Thyroid Receptor alpha (THRa1), THRA (gene 7067) (UniProt P10827). Nature of the assay: ATG_THRa1_TRANS: Attagene TRANS-FACTORIAL HepG2 Assay for human Thyroid Receptor alpha (THRa1) (AID 2283014; active = hit-call score of the fitted dose curve at least 0.9, where 1 is the maximum). In outline:
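Reporter transcript induction, read by capillary electrophoresis of 6-FAM-labelled RT-PCR products, reflects activity of a transfected THRa1-Gal4 fusion in HepG2 liver cells. Cells were dosed for 24 h; activity was fitted in the positive direction against DMSO.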

In assay [20] the target is human Peroxisome Proliferator-activated Receptor delta (PPARd), PPARD (gene 5467) (UniProt Q03181). The experiment in a line: ATG_PPARd_TRANS: Attagene TRANS-FACTORIAL HepG2 Assay for human Peroxisome Proliferator-activated Receptor delta (PPARd) (AID 2283002; active = hit-call score of the fitted dose curve at least 0.9, where 1 is the maximum). In outline:
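Measured quantity: GAL4-UAS reporter transcript induction in HepG2 after 24 h chemical dosing, with NR-Gal4 chimeras supplied by transient transfection. Detection by RT-PCR and capillary electrophoresis; upward fit against DMSO.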

Sequence of human Retinoic Acid Receptor gamma (RARg), RARG (gene 5916) (P13631 whole entry, looked up, the tested form may be a part): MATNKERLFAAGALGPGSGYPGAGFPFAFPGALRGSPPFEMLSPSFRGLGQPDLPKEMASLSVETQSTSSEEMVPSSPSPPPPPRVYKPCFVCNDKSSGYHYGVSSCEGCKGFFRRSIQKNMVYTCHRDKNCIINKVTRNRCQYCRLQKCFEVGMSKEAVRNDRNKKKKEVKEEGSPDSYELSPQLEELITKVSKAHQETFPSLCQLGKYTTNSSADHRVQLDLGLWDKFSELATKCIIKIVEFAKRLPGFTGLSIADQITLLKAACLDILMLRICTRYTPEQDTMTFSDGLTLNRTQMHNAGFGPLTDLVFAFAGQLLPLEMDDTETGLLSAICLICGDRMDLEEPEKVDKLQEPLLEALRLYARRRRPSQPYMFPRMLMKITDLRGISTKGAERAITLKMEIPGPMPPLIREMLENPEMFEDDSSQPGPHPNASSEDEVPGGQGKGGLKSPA
Sequence of human RAR-related Orphan Receptor gamma (RORg), RORC (gene 6097) (P51449 whole entry, looked up, the tested form may be a part): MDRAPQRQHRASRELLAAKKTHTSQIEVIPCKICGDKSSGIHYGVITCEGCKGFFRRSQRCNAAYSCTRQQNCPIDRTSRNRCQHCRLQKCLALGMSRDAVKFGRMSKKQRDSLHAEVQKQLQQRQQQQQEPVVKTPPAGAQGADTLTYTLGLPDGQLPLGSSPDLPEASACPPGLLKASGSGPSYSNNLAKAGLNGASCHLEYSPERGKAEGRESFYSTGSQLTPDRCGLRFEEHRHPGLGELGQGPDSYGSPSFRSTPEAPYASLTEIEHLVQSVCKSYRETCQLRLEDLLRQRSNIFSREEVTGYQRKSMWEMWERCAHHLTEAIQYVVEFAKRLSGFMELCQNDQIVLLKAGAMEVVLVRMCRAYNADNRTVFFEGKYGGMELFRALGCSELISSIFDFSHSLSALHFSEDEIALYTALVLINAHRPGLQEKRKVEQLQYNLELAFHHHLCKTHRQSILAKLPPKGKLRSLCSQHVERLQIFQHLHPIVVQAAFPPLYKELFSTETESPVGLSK
Sequence of human Peroxisome Proliferator-activated Receptor delta (PPARd), PPARD (gene 5467) (Q03181 whole entry, looked up, the tested form may be a part): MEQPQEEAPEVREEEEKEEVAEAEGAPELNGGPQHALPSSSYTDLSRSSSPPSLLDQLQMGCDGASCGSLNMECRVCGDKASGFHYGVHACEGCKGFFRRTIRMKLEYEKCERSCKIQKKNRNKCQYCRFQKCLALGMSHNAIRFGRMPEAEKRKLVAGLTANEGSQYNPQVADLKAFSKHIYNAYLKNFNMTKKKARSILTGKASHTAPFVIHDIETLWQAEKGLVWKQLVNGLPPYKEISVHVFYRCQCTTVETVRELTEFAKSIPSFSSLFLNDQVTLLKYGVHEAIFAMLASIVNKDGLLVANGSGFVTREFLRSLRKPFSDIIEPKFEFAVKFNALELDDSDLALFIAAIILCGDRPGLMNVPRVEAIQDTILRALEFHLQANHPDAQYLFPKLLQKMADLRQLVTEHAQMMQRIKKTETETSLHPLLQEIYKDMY
Sequence of human RAR-related Orphan Receptor beta (RORb), RORB (gene 6096) (Q92753 whole entry, looked up, the tested form may be a part): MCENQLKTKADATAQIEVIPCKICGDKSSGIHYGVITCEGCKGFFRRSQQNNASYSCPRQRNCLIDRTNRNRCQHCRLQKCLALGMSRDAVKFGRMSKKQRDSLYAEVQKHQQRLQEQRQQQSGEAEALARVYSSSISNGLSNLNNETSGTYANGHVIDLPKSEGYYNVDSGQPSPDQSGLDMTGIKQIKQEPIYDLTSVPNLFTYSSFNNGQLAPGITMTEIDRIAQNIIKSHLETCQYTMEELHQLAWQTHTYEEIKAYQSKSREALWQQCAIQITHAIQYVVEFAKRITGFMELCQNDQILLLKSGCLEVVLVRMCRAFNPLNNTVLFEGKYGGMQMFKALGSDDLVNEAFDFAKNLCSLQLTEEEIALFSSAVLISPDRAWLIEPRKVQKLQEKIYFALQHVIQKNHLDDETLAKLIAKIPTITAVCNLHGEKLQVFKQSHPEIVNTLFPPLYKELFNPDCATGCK
Sequence of Retinoic acid receptor RXR-alpha (Homo sapiens) (P19793 whole entry, looked up, the tested form may be a part): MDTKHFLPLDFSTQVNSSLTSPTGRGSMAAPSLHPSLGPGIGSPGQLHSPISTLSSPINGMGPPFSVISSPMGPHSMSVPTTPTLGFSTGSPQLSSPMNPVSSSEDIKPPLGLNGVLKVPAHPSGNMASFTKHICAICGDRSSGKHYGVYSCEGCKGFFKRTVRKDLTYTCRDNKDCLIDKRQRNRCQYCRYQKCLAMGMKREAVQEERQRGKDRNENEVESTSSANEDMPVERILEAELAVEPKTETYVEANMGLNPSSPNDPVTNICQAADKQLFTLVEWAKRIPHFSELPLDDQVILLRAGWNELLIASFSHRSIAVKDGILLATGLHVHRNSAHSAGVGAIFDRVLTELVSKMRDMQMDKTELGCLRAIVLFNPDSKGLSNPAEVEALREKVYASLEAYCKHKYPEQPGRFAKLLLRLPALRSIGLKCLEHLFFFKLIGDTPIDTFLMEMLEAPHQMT
Sequence of human Thyroid Receptor alpha (THRa1), THRA (gene 7067) (P10827 whole entry, looked up, the tested form may be a part): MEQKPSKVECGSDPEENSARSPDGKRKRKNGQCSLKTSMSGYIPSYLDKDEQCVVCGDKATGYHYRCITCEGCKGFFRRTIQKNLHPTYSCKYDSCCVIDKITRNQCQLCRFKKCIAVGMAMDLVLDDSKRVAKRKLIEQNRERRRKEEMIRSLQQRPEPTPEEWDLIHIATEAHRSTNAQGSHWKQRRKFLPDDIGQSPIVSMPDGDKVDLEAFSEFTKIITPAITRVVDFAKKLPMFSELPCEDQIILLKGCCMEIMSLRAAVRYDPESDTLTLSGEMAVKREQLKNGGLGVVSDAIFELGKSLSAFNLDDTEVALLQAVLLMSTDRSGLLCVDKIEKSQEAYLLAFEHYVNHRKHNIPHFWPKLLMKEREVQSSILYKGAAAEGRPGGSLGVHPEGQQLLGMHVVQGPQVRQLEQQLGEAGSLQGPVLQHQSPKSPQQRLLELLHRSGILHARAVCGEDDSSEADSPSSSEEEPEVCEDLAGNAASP
Sequence of Peroxisome proliferator-activated receptor gamma (Homo sapiens) (P37231 whole entry, looked up): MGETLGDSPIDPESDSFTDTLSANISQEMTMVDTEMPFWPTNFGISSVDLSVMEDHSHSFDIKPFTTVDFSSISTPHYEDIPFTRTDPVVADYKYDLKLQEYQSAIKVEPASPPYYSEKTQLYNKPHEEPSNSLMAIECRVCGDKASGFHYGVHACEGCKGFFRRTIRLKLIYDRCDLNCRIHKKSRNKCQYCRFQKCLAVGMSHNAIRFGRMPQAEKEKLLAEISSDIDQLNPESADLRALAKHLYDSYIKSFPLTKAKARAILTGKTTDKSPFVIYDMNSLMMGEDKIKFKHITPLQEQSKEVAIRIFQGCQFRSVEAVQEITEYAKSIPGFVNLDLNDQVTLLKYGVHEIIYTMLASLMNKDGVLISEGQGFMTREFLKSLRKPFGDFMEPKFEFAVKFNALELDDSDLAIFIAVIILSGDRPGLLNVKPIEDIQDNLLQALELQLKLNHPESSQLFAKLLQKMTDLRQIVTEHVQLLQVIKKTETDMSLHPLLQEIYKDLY
Sequence of human Retinoid X Receptor beta (RXRb), RXRB (gene 6257) (P28702 whole entry, looked up): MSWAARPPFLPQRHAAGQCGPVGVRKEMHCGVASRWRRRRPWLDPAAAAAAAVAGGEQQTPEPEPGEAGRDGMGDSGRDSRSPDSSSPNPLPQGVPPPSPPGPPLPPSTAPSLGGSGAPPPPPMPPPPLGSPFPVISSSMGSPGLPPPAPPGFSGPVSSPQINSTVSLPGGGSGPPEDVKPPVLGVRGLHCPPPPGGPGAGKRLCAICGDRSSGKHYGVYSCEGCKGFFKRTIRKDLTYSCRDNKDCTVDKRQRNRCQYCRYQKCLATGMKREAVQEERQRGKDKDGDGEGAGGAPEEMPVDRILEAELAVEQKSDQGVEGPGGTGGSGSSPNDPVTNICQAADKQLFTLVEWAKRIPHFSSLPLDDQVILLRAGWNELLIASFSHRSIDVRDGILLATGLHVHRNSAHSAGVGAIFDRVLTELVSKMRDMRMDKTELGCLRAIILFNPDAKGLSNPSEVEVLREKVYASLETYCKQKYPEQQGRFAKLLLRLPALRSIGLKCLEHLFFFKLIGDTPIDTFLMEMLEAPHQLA
Sequence of Nuclear receptor subfamily 1 group I member 2 (Homo sapiens) (O75469 whole entry, looked up, the tested form may be a part): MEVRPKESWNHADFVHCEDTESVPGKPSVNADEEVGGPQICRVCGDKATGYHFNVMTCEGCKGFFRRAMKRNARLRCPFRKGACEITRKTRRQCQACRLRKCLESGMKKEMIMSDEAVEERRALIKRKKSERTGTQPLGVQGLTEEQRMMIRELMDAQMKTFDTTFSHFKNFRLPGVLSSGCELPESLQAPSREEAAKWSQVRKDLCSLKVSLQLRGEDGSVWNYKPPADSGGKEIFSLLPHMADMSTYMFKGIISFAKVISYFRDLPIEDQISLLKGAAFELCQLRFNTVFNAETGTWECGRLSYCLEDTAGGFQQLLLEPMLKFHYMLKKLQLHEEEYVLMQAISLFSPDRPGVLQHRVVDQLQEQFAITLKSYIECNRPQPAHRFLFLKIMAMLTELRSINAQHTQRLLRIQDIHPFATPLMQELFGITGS
Sequence of E-selectin (Homo sapiens) (P16581 whole entry, looked up): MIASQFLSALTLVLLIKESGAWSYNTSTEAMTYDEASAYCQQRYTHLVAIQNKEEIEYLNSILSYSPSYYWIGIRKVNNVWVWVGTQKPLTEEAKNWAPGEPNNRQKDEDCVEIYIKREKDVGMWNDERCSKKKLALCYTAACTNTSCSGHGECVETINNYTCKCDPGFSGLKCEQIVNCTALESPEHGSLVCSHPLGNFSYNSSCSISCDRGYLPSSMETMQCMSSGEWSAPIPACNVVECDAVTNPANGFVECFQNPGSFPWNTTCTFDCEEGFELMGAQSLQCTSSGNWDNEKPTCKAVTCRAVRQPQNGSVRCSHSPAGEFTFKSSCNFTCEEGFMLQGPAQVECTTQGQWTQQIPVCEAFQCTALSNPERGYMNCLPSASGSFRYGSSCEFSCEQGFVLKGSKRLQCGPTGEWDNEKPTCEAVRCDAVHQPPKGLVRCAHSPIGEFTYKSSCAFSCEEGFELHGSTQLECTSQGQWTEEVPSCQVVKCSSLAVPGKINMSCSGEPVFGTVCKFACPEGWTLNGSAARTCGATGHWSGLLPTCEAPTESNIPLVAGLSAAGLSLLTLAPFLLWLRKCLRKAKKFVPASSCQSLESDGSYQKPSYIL

In the case of `C=CC(C)(CCC=C(C)C)OC(C)=O` (stereo not given), the AC50 is 34.2 µM (active) in [1]; 34.2 µM (active) in [4]; 29.5 µM (active) in assay [6]; 32.1 µM (active) in [10]; 35.2 µM (active) in assay [12]; 27 µM (active) in assay [13]. In addition, the AC50 in [14] was 28.2 µM (active). The call in assay [2], in assay [3], in [5], in [7], in assay [8] and in [9] was inactive. In addition, in [11], the result was inactive.
As for `CN(Cc1cnc2nc(N)nc(N)c2n1)c1ccc(C(=O)N[C@@H](CCC(=O)O)C(=O)O)cc1`, the result in assay [1], in assay [3], in assay [15], in [16], in assay [4] and in assay [5] was inactive. Moreover, the molecule was classed as inactive in assay [17], in assay [7], in assay [8], in assay [9], in [18] and in assay [10]. In addition, the result in assay [11], in assay [12], in assay [13] and in assay [14] was inactive.
As for `O=C1c2ccc(O)c(O)c2C(=O)c2c(O)ccc(O)c21`, the result in assay [1], in [3], in assay [15], in assay [4], in [5] and in assay [6] was inactive. Besides, the outcome in assay [7], in [9], in [18], in assay [10], in assay [11] and in [12] was inactive. In addition, the result in [13] and in assay [14] was inactive. Further, the AC50 in assay [17] was 50 µM (active); in assay [19], 13.8 µM (active).
Take `COc1cccc(O)c1`: the outcome in assay [1], in assay [20], in [3], in assay [4], in assay [8] and in [9] was inactive. Besides, the call in assay [18], in [19], in assay [10], in assay [11], in assay [12] and in [13] was inactive. In addition, in assay [14], the outcome was inactive.
Turning to `CCOC=O`, the result in [2], in assay [20], in assay [15], in assay [6], in [17] and in assay [8] was inactive. The result in [9] was inactive.
As for `OCC(CO)(CBr)CBr`, the result in assay [1], in [3], in assay [4], in assay [9], in assay [19] and in assay [10] was inactive. In addition, the result in assay [11], in [12], in [13] and in assay [14] was inactive.
For `O=C(c1cc(O)c(O)c(O)c1)c1ccc(O)c(O)c1O`, the outcome in assay [2], in [20], in assay [15], in assay [6], in assay [17] and in assay [7] was inactive. Besides, the call in assay [8], in assay [9] and in [19] was inactive.
As to `N=C(N)c1ccc(OCCCCCOc2ccc(C(=N)N)cc2)cc1`, the outcome in assay [1], in assay [3], in assay [9], in [11], in [12] and in [13] was inactive. The AC50 in [4] was 5.13 µM (active); in assay [10] it was 0.932 µM (active); in assay [14], 10.1 µM (active).
Regarding `COCN(COC)c1nc(N(COC)COC)nc(N(COC)COC)n1`, the outcome in [1], in assay [20], in assay [3], in [4], in assay [17] and in assay [18] was inactive. Further, the outcome in assay [10], in assay [11], in assay [12], in [13] and in [14] was inactive.
